This passage reports outcome and AC50 results from PubChem BioAssay (EPA / NIEHS).

Active and inactive are the calls of the source. The calls were made as follows: active = hit-call score of the fitted dose curve at least 0.9, where 1 is the maximum; inactive = score below 0.9.

Read-out in this test: ATP-citrate lyase (ACLY), ACLY (gene 47)
The test is described as follows: LTEA_HepaRG_ACLY: Life Technologies and Expression Analysis (LTEA) Assay for ATP-citrate lyase (ACLY) using HepaRG (AID 2283466). As to conditions: mRNA level, 48 h; actives raise or lower the signal. As for the experimental part:
LTEA_HepaRG is a cell based, multiplexed-readout assay that uses HepaRG, a human liver cell line, with measurements taken at 48 hours after chemical dosing on a 96-well plate.LTEA_HepaRG_ACLY is one of 102 assay component(s) measured in the LTEA HepaRG cell culture assay. It is a marker of Steatosis.Data from the assay component LTEA_HepaRG_ACLY was analyzed into 1 endpoint. This assay endpoint, LTEA_HepaRG_ACLY, was analyzed with bidirectional fitting relative to DMSO as the negative control and baseline of activity. Using a type of inducible reporter, measures of mRNA induction for gain or loss-of-signal activity can be used to understand regulation of transcription factor activity. To generalize the intended target to other relatable targets, this assay endpoint is annotated to the lyase intended target family, where the subfamily is steatosis.
A total of 1060 chemcials from the ToxCast library were tested in eight-point concentration-response experiments. Cell culture and cytotoxicity assays were conducted at Thermo Fisher Scientific's Custom Services facility (Madison, WI). A single lot of human HepaRG cells (Thermo Fisher Scientific, Frederick, MD) was used for the cell culture experiments. 96-well format collagen type I coated plates of human HepaRG cells were prepared using established methods. Briefly, cryopreserved HepaRG cells were thawed, plated at a density of approximately 100,000 cells/well in HepaRG Thaw, Plate, and General Purpose media (HPRG770, Thermo Fisher Scientific), and incubated for 48 hours. 0.5% DMSO was selected as vehicle control to balance the requisite need of DMSO in HepaRG cultures to maintain differentiation (for example, baseline metabolism, proportions of hepatocytes vs. cholangiocytes), while enabling further hepatic receptor pathway activation (for example, PXR and CAR) in response to chemical exposure. 48 hours after plating, the culture medium was replaced with HepaRG Serum-Free Incudtion Media. Cells were exposed to each test chemical in duplicate and maintained in CO2 incubators for another 48 hours. Chemical plates were thawed to room temperature and 200x concentrations of treatment groups were prepared. 8-point conentration-reponse curves were made with the highest exposure at 100 uM, followed by half-log dilutions, all in 0.5% DMSO. Each test plate contained variouse controls, induction positive controls (1mM phenobarbital), cytotoxicity positive controls ([…] aflatoxin B1), vehicle controls (0.5% DMSO), and total lysis controls (0.5% DMSO). Cell morphology images were taken using an Essen IncuCyte FLR automated microscope, with six 96-well plates imaged in about 24 minutes. Images were captured and exported and JPEG files. Spent culture media was transfered to black-well plates for the LDH assay, and remaining media was sorted at -80 C for later use. Cells were treated with RLT buffer and frozen until shipped for gene expression analysis. Total RNA was isolated from the cell suspension in 75 uL of Buffer RLT (Qiagen, Germantown, MD 20874) by Quintiles/Expression Analysis (Durham, NC) using a custom isolation procedure. Total RNA from each plate well was transferred to a preamplification plate. Fluidigm's 96.96 Dynamic ArrayTM (Fluidigm, Amsterdam, the Netherlands) technology was used for gene expression analyses by quantitative reverse transcription polymerase chain reaction (qRT-PCR, performed by Quintiles/Expression Analysis, Durham, NC)89. Standard TaqManTM Assays (Applied Biosystems/ThermoFisher Scientific, Foster City, CA) were used to assess the expression of 93 genes selected based on their selectivity and sensitivity to important hepatic receptors known to be modulated by environmental chemicals; importance in human hepatocyte functionality; and hepatotoxicity. […]
Regarding `c1ccc(C(O[C@@H]2CCCN(CCc3ccc4c(c3)OCO4)C2)c2ccccc2)cc1`, the outcome was inactive.
The same measure, in the same setting: under `O=C(O)c1ccc2c(c1)nc(C(=O)NC1CCN(C3CC3)CC1)n2Cc1cc(-c2ccc(Cl)s2)on1` stands “inactive”; under `OCCNCCO`, “inactive”; under `COS(C)(=O)=O`, “inactive”.
The same measure, in the same setting: under `Cc1nc(-c2ccccn2)ncc1C(=O)Nn1cc(C)c2cc(F)ccc21` stands “inactive”; under `Cn1c(=O)c2[nH]cnc2n(C)c1=O`, “inactive”; under `CCCCCCCCN(C)C`, “inactive”.
Still for that read-out and setting: under `OC(Cn1cncn1)(Cn1cncn1)c1ccc(F)cc1F` stands “inactive”; under `c1ccc2ncccc2c1`, “inactive”.
As for `CC[C@H](C)C(=O)O[C@H]1C[C@H](O)C=C2C=C[C@H](C)[C@H](CC[C@@H](O)C[C@@H](O)CC(=O)O)[C@H]21`, the AC50 (commonly the concentration at which the activity in the assay is half-maximal) was 9.05 µM (active).
Turning to `CCn1nc(C)c2c1C(=O)NCC(c1ccc(O)cc1)=N2`, the outcome was inactive.
Still for that read-out and setting: under `Nc1ccn([C@@H]2O[C@H](CO)[C@@H](O)[C@@H]2O)c(=O)n1` stands “inactive”.
Same read-out and setting: with `C[C@]12C=CC(=O)C=C1CC[C@H]1[C@@H]3C[C@@H](O)[C@](O)(C(=O)CO)[C@@]3(C)C[C@H](O)[C@@]12F` the entry was “inactive”.
The same measure, in the same setting: under `C[C@@H](Oc1ccc(CNC(=O)c2cccnc2Oc2ccc3c(c2)OCO3)c(F)c1)C(=O)O` stands “inactive”; under `COc1cc2c(c(OC)c1OC)-c1ccc(OC)c(=O)cc1[C@@H](NC(C)=O)CC2`, “inactive”.
As to `OC[C@H]1O[C@@H]2O[C@H]3[C@H](O)[C@@H](O)[C@@H](O[C@H]4[C@H](O)[C@@H](O)[C@@H](O[C@H]5[C@H](O)[C@@H](O)[C@@H](O[C@H]6[C@H](O)[C@@H](O)[C@@H](O[C@H]7[C@H](O)[C@@H](O)[C@@H](O[C@H]1[C@H](O)[C@H]2O)O[C@@H]7CO)O[C@@H]6CO)O[C@@H]5CO)O[C@@H]4CO)O[C@@H]3CO`, the call was inactive.
The same measure, in the same setting: under `OCC(CO)(CO)CO` stands “inactive”; under `CCc1cccc(CC)c1N`, “inactive”; under `CC1(C)C(=O)N(Cl)C(=O)N1Cl`, “inactive”.
Still for that read-out and setting: under `CNC(C)=O` stands “inactive”; under `CCCC(CCC)C(=O)O`, “inactive”; under `c1ccc2cc3ccccc3cc2c1`, “inactive”.
The same measure, in the same setting: with `O=c1[nH]cnc2c1ncn2[C@H]1CC[C@@H](CO)O1` the entry was “inactive”; with `NC(N)=O`, “inactive”; with `Cc1ncc([C@@H](CCCCCCc2ccc3c(n2)NCCC3)CC(=O)O)cn1`, “inactive”.
For the compound `CCc1ccc(O)c(C(C)(C)C)c1`, the outcome was inactive.
As to `OCCOCCOCCO`, the result was inactive.
On the same count and under the same terms, under `CCCc1ccccc1` stands “inactive”.
On to `OC(CCl)CCl`, for which the call was inactive.
The same measure, in the same setting: under `CCCCCCOC(=O)CC(CC(=O)OCCCCCC)(OC(=O)CCC)C(=O)OCCCCCC` stands “inactive”.
Still for that read-out and setting: with `CCCCCCCCCC` the entry was “inactive”; with `CCCCCCCCCCCCCCCCOS(=O)(=O)O`, “inactive”.
The same measure, in the same setting: under `NNC(=O)c1ccncc1` stands “inactive”.
For the compound `O=S(=O)(O)c1ccc(N=Nc2c(O)ccc3cc(S(=O)(=O)O)ccc23)cc1`, the compound was classed as inactive.
On to `CCCOc1ccc(S(=O)(=O)N2CCN(CC)CC2)cc1-c1nc2c(CC)n(Cc3ccccn3)nc2c(=O)[nH]1`, for which the AC50 is 80.2 µM (active).
`CCCCOC(=O)c1ccccc1`: the call was inactive.
On the same count and under the same terms, under `COc1cc(C(C)C)c2c(c1)S(=O)(=O)N(COc1cc(=O)n3cccc(OCCN4CCCCC4)c3n1)C2=O` stands “inactive”; under `Cn1cc[nH]c1=S`, “inactive”; under `NC(=O)N1c2ccccc2C=Cc2ccccc21`, “inactive”.
On to `CC(C)C(=O)Nc1ccc([N+](=O)[O-])c(C(F)(F)F)c1`, for which the AC50 is 17.6 µM (active).
